Results on 107 compounds are retold here after PubChem BioAssay AID651828 (ICCB-Longwood Screening Facility, Harvard Medical School, 2012).

Where “and” joins values, the source holds several entries; their conditions need not be identical. Identical values can stand only once. In all, about 20,000 compounds went through this assay and about 25 (0.1%) were called active. This excerpt belongs to a sample that is enriched for actives. Values without a mark were called inactive. Rule as the data show it: active = % bound below about 75%; inactive = the rest.

Nucleoprotein (Rift valley fever virus (strain ZH-548 M12)), sequence (P21700 whole entry, looked up): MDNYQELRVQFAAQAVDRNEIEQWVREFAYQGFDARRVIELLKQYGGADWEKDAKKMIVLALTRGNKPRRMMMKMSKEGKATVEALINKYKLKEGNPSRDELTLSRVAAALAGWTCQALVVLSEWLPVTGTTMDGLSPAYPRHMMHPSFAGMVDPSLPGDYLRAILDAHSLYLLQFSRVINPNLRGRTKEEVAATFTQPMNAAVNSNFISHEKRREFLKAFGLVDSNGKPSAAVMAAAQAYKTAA

The experiment addresses Nucleoprotein (Rift valley fever virus (strain ZH-548 M12)) (UniProt P21700). The experiment can be described thus: inhibitors of RVFV nucleoprotein–RNA binding, primary screen, biochemical, fluorescence polarization (AID 651828). As to conditions: RVFV N-RNA binding, stronger effect = lower value, concentration not given here.
Turning to `Cc1cc(=O)[nH]c(Nc2ccc(O)cc2)n1`, the % bound was 96.9%.
For `Cc1ccc(NC(=O)Nc2c(C)noc2-c2ccc(C(F)(F)F)cc2)cc1` the value was 97.4%.
For `Cc1cc(NN)nc(-c2ccccc2O)n1` the value was 91.2%; for `C=CCN(CC=C)C(=O)c1ccc(N2C(=O)CCC2=O)cc1`, 95.1%.
For `O=S(=O)(NCCN1CCOCC1)c1ccc(I)cc1` the value was 94.4%; for `CC1CCCCN1S(=O)(=O)CCNC(=O)c1ccccc1` (configuration not stated), 89.1%; for `O=C1CC2(CCCC2)C(=O)N1c1ccc(S(=O)(=O)NCc2ccco2)cc1Cl`, 94.5%.
For the compound `Cc1nc(N)sc1-c1ccnc(Nc2cccc([N+](=O)[O-])c2)n1`, the % bound is 104%.
In the case of `CN1CCN(C(=O)c2ccccc2NC(=O)c2ccc(Cl)cc2)CC1`, the % bound was 100%.
For `O=C(c1cccs1)c1coc2c1cc(O)c1ccccc12` the value was 94.6%; for `NS(=O)(=O)c1ccc(NS(=O)(=O)/C=C/c2ccccc2)cc1`, 80.7%; for `O=C(C1CCCN(S(=O)(=O)c2ccccc2)C1)N1CCN(c2ccc(F)cc2)CC1` (configuration not stated), 102%.
For the compound `CC1=Nc2c(ccc3cccnc23)C1(C)C`, the % bound was 45.3% (active).
For `S=C(c1ccccn1)N1CCN(C(=S)c2ccccn2)CC1` the value was 96.1%.
For `CC12CN3CC(C)(CN(C1)C31C(=O)Nc3ccccc31)C2O` (configuration not stated) the value was 103%.
To `O=C(c1cccc(N2C(=O)c3ccccc3C2=O)c1)N1CCOCC1` belongs 95%.
Turning to `O=C(CC12CC3CC(CC(C3)C1)C2)Nc1ccc(N2CCN(C(=O)c3ccco3)CC2)cc1`, the % bound is 89.8%.
Turning to `Cc1ccc2occ(CN3CCSCC3)c(=O)c2c1`, the % bound is 100%.
On to `CCOC(=O)Nc1sccc1C(N)=O`, for which the % bound was 96.8%.
`CSc1sc(C(=O)NC(=O)NCc2cccnc2)c(C)c1-c1ccon1`: the % bound is 93.2%.
For `Cc1ccc(-c2nn3c(C)nnc3c3ccccc23)cc1S(=O)(=O)N1CCCC1` the value was 93.1%.
To `CS(=O)(=O)NCCS(=O)(=O)N1CCN(c2ccccc2)CC1` belongs 97.1%.
For `O=S(=O)(c1ccccc1)c1ccc(I)cc1` the value was 96.7%; for `O=C(CS(=O)(=O)c1ccccc1)Nc1ccccc1O`, 95.9%.
For the compound `COc1ccc(OCC(=O)Nc2ccc(CN3CCOCC3)cc2)cc1`, the % bound is 87.6%.
To `COc1ccc(-c2cc(-c3nnc(N)o3)no2)cc1OC` belongs 92.5%; to `CCc1ccc(NC(=O)C(CC)CC)cc1`, 97.6%; to `COCC(C)N=CC1=C(O)CC(C)(C)CC1=O` (configuration not stated), 94.3%.
To `CC(c1ccccc1)n1c(SCc2nc(-c3ccc(C(C)(C)C)cc3)no2)n[nH]c1=O` (configuration not stated) belongs 95.1%; to `O=S(=O)(c1ccccc1)N1CCn2cccc2C1c1ccccc1` (configuration not stated), 99.1%.
To `COCC(=O)N1CCN(c2ccccn2)CC1` belongs 87.2%; to `O=C1c2ccccc2C(=O)N1CCc1nn[nH]n1`, 93.6%; to `CC(C)Sc1nnc(NC(=O)C(C)(C)C)s1`, 96.3%.
Take `CCOC(=O)c1cn[nH]c1NC(=S)Nc1ccccc1`: the % bound is 98.6%.
With `CN(C)NS(=O)(=O)C1CCS(=O)(=O)C1` (configuration not stated), the % bound is 93%.
For `COC(=O)c1sc(-c2cccs2)cc1NS(=O)(=O)c1cn(C)cn1` the value was 98.3%; for `CC(Cn1cnc2ccccc21)C(=O)N/N=C/c1ccccc1` (configuration not stated), 98.5%; for `O=c1[nH]c(NCCCN2CCOCC2)nnc1-c1ccccc1`, 93.9%.
`CC(C)CCn1c(CO)cnc1S(=O)(=O)C(C)C`: the % bound was 86.9%.
Take `CNC(=S)N/N=C/c1cccnc1`: the % bound was 96.3%.
To `Cc1nc2sc(C(c3ccccc3Cl)N(C)Cc3ccccc3)c(O)n2n1` (configuration not stated) belongs 108%; to `CC(C)(O)C(/C=C/c1ccccc1)=N/NC(N)=O`, 96.4%; to `Cc1[nH]nc2c1C1C(C2)C1(C)C` (configuration not stated), 96.4%.
For `COc1ccc(NC(=O)COc2cccc3c2CCN(C)C3=O)cc1` the value was 90.3%.
For the compound `CS(=O)(=O)N1CCN(C(=O)CSc2ccccc2)CC1`, the % bound was 80.6%.
For `C[C@H](N[C@@H](CCc1ccccc1)C(=O)O)C(=O)N1Cc2ccccc2C[C@H]1C(=O)O` the value was 100%; for `CNC(=O)O/N=C/c1nn(C)cc1Br`, 94.8%; for `Cc1[nH]cc(Br)c(=O)c1OCC(=O)O`, 95.2%.
For `O=C(CSc1ccc(-c2ccccc2)nn1)NCC1CCCO1` (configuration not stated) the value was 91.3%; for `CCC(C)NC(=S)NC1CCCCC1` (configuration not stated), 112%.
To `COC(=O)CSc1nnc2c3ccccc3n(CCc3ccccc3)c2n1` belongs 104%.
For `O=c1cc(-c2ccccc2)nc(SCc2ccccn2)[nH]1`, the % bound is 93.4%.
To `CC(C)=N/N=C1/NC(=O)C(CC(=O)Nc2cccc3ccccc23)S1` (configuration not stated) belongs 96.1%; to `CS(=O)(=O)c1ccccc1C(=O)Nc1ccc2sccc2c1`, 96%; to `Cc1ccc(C(=O)c2sc3[nH]c(=O)c(C(=O)O)cc3c2N)cc1`, 97.7%.
For `COc1ccc(CCNC(N)=O)cc1OC` the value was 94.3%.
To `O=c1[nH]c(=S)[nH]c(O)c1C=NC12CC3CC(CC(C3)C1)C2` belongs 91.6%; to `COc1ccc(-c2cc(-c3cccs3)n(-c3nc(C)cc(=O)[nH]3)n2)cc1`, 109%.
As to `Nc1nonc1C(=NCc1ccccc1)NO`, the % bound is 96.3%.
For `OC1CCN(Cc2ccc[nH]2)CC1` the value was 95%.
For `COc1c(C(=O)O/N=C(\N)c2cccs2)csc1Cl` the value was 95.1%.
To `C/C(=N\N1CCN(C)CC1)C1=C(O)c2ccccc2C1=O` belongs 97.6%.
Take `O=C(Nc1cccc(Nc2nccc(Nc3cccc(C(F)(F)F)c3)n2)c1)C1CC1`: the % bound was 112% and 103%.
To `CNC(C)c1ccc(OC)c(OC)c1` (configuration not stated) belongs 91%.
To `CN(C)C(C#N)c1cn(C)c2ccccc12` (configuration not stated) belongs 94.2%; to `Cn1c(=O)n(Cc2ccco2)c(=N)c2c3c(sc21)CCCC3`, 106%; to `O=C(OCCO)c1cc(Cl)c(C(=O)OCCO)cc1Cl`, 104%.
`CC[C@H](CO)Nc1nc(NCc2ccccc2O)c2ncn(C(C)C)c2n1`: the % bound is 98.6%.
For `CC(Sc1nnc(-c2c[nH]c3ccccc23)n1C)c1ccccc1` (configuration not stated) the value was 96.8%.
As to `O=S(=O)(NNc1ncnc2sccc12)c1ccc(Cl)cc1`, the % bound is 97.8%.
As to `CC(C)n1c(-c2ccncc2)n[nH]c1=S`, the % bound was 98.6%.
Take `CS(=O)(=O)Cc1ccccc1`: the % bound is 97.7%.
To `Cn1c(=O)c2cc3c(=O)n(C)c(=O)c3cc2c1=O` belongs 101%; to `CC1(C)C/C(=N/O)c2ccoc2C1`, 97.9%.
In the case of `CCc1ccc2[nH]c(=O)c(Cc3ccccc3)c(O)c2c1`, the % bound is 98.2%.
To `COc1ccc(C(=O)c2cnc3ccccn23)cc1Cl` belongs 96.7%.
To `CCNC(=O)N1c2ccccc2Sc2ccccc21` belongs 93.8%.
To `CCCNC1=C(c2ccc(OC)cc2)C(=O)c2ccccc21` belongs 95.2%; to `CCOc1ccc(C(=O)Nc2cccc(-c3ccc4nncn4n3)c2)cc1`, 107%.
With `CCSc1nc(=O)[nH]c2c1CCC2`, the % bound is 92.2%.
For `Cc1nc2cc3nc(-c4cccs4)cnc3cc2n1C` the value was 115%; for `COc1ccc(N2CC(NC(=O)NCC3CCCO3)CC2=O)cc1OC` (configuration not stated), 110%; for `O=C(CCc1ccccc1)NNc1ccc(F)cc1`, 104%.
As to `CCOC(=O)N1CCN(C(=S)Nc2ccc(Oc3ccccc3)cc2)CC1`, the % bound was 92.1%.
For `CN(C)S(=O)(=O)c1ccc(C(=O)Nc2nnc(C3CC3)o2)cc1` the value was 107%; for `O=c1[nH]c(O)c(C=Nc2ccccc2)c(=O)[nH]1`, 101%.
To `N#Cc1cccc2c1-c1ccccc1C2` belongs 96%.
To `COC(=O)C1CC2=CC(=O)CCC2(C)C2C(O)CC3(C)C(CCC34CCC(=O)O4)C12` (configuration not stated) belongs 103%.
Turning to `CSC(=S)Nc1ccc(C)cc1`, the % bound is 92%.
For `Cc1cc(C(=O)Nc2ccc(C(=O)N3CCOCC3)cc2)cs1` the value was 88.4%; for `COc1ccc(N=Nc2c(-c3ccc(OC)cc3)[nH]oc2=O)cc1`, 75.1%; for `CCCC(=O)N1CCN(c2ccc(NC(=O)c3cccc(C)c3OC)cc2Cl)CC1`, 92.1%.
Take `C/C(=N/NC(=O)c1ccoc1C)c1ccc(NC(=O)c2ccco2)cc1`: the % bound was 91.1%.
`CCCCOc1ccc(C(C)(C#N)CC#N)cc1` (configuration not stated): the % bound was 102%.
In the case of `CC(C)N1C(=O)CNC1=S`, the % bound is 98%.
To `O=C(CC1SC(=NC2CC3C=CC2C3)NC1=O)Nc1ccc(Cl)cc1` (configuration not stated) belongs 89.9%; to `O=C1C=C(Nc2ccccc2)C(=O)N1Cc1ccccc1`, 102%; to `CC(C)(C)c1ccc(CSc2nc3c(c(=O)[nH]2)CCC3)cc1`, 91%.
Take `CCN(CC)C(=O)/C=C/c1cccc2ccccc12`: the % bound is 101%.
For `Nc1cc(-c2ccccc2)[nH]n1` the value was 94.5%.
For `C/C(=N\NC1=NCCCCC1)c1ccccc1` the value was 95.3%; for `CC1(C)C(=O)C2(C(=O)Nc3cccc(C(F)(F)F)c3)CCC1C2` (configuration not stated), 98.6%.
To `CC12CCC(O)CC1=CCC1C2CCC2(C)/C(=N/N)CCC12` (configuration not stated) belongs 94%; to `O=C(NCCSCc1ccco1)C1CCC1`, 98.2%.
On to `COc1ccc(Cl)cc1NC(=S)N1CCCCC1CO` (configuration not stated), for which the % bound is 94.6%.
To `Cc1cccc(NC(=O)c2ccccc2-c2nc(-c3ccccc3)no2)c1` belongs 89.8%; to `O=C(c1ccc(Br)o1)n1cnc2ccccc21`, 104%.
